According to PubChem BioAssay (Tox21):
Results filed as inconclusive are left out. Calls of active or inactive are those of the source. Unless noted, calls follow the shape of the dose curve; as a rule, active = well fitted curve in the direction sought with a large enough effect in the repeat runs; inconclusive = weak or mixed curves; inactive = no such curve, though single readings can be large; an effect the other way counts as inactive or inconclusive.

How the values were obtained:
[1] = qHTS assay to identify small molecule antagonists of the thyroid receptor (TR) signaling pathway - cell viability counter screen (AID 743064); also: nearly all actives have a fitted effect of over 50% in size
In short: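 Fluorescence from CellTiter-Fluor, added after 23.5 h exposure at 37 °C, reported viability of GH3.TRE-Luc cells co-treated with compound and 1 nM T3. Measured in the same wells as the luciferase TR readout.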

[2] = qHTS assay to identify small molecule antagonists of the thyroid receptor (TR) signaling pathway (AID 743065); also: nearly all actives have a fitted effect of over 55% in size
In short: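 GH3.TRE-Luc rat pituitary cells (two TREs driving luciferase) were dosed with compound, then stimulated with 1 nM T3 (final) for 23.5 h at 37 C. ONE-Glo luminescence was the read-out, with CellTiter-Fluor fluorescence as the cytotoxicity counter-screen.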

[3] = test system: thyroid hormone receptor (rat, GH3 cells); experiment: qHTS assay to identify small molecule agonists of the thyroid receptor (TR) signaling pathway (AID 743066; calls by dose curve)
[4] = biological target: Estrogen receptor (Homo sapiens) (UniProt P03372); experiment: qHTS assay to identify small molecule antagonists of the estrogen receptor alpha (ER-alpha) signaling pathway (AID 743069; active = well fitted curve in the direction sought with a large enough effect in the signal ratio in the repeat runs, not every such curve was filed as active; the % refers to the signal ratio)
In short: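 Reporter cells (ER-alpha-bla, HEK293 background) are conditioned overnight in stripped-serum medium (2% charcoal-stripped FBS). Compound and 17beta-estradiol exposure runs 18 hr at 37C, 5% CO2.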

[5] = qHTS assay to identify small molecule antagonists of the estrogen receptor alpha (ER-alpha) signaling pathway - cell viability counter screen (AID 743074; calls by dose curve;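 also: HEK293 cells carrying ER-alpha-UAS-bla reporter stimulated with 17beta-estradiol; nearly all actives have a fitted effect of over 45% in size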)
[6] = biological target: Estrogen receptor (Homo sapiens) (UniProt P03372); experiment: qHTS assay to identify small molecule agonists of the estrogen receptor alpha (ER-alpha) signaling pathway (AID 743075; calls by dose curve;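 also: HEK293 GripTite cells with ER-alpha and UAS-driven beta-lactamase reporter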)
[7] = biological target: Estrogen receptor (Homo sapiens) (UniProt P03372); experiment: qHTS assay to identify small molecule agonists of the estrogen receptor alpha (ER-alpha) signaling pathway using the BG1 cell line (AID 743079); conditions: BG1Luc4E2 cells, ERE-luciferase agonist, 22 h; activation: at 70.3 µM (top of the series); also: nearly all actives have a fitted effect of over 20% in size
[8] = qHTS assay to identify small molecule antagonists of the estrogen receptor alpha (ER-alpha) signaling pathway using the BG1 cell line (AID 743080; calls by dose curve;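 also: BG1 cells stimulated with 17beta-estradiol alongside compound; nearly all actives have a fitted effect of over 25% in size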)
In short: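 BG1-Luc-4E2 cells (endogenous full-length ER-alpha, stable 4×ERE-luciferase) were starved 5 days in phenol-red-free medium with 10% charcoal-stripped FBS, plated 24 h, then given compound plus 17beta-estradiol for 21.5 h at 37 C; ONE-Glo luminescence read after 30 min.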

[9] = qHTS assay to identify small molecule antagonists of the estrogen receptor alpha (ER-alpha) signaling pathway using the BG1 cell line - cell viability counter screen (AID 743081);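 also: compound given together with 17beta-estradiol as the ER stimulus; nearly all actives have a fitted effect of over 45% in size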
[10] = biological target: Aromatase (Homo sapiens) (UniProt P11511); experiment: qHTS assay to identify aromatase inhibitors (AID 743083); also: nearly all actives have a fitted effect of over 55% in size
[11] = qHTS assay to identify aromatase inhibitors - cell viability counter screen (AID 743084);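 also: cells stimulated with testosterone during compound exposure; nearly all actives have a fitted effect of over 55% in size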
[12] = qHTS assay to identify small molecule that activate the aryl hydrocarbon receptor (AhR) signaling pathway - cell viability counter screen (AID 743086);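 also: HepG2 liver cells carrying the AhR DRE luciferase reporter; nearly all actives have a fitted effect of over 45% in size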
In short: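 HepG2-AhR-luc (HG2L7.5c1) cells, 4000/well, treated 24 h at 37 C with compound; viability measured as CellTiter-Fluor fluorescence after 30 min in the same wells as the luciferase read.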

[13] = biological target: Peroxisome proliferator-activated receptor gamma (Homo sapiens) (UniProt P37231); experiment: qHTS assay to identify small molecule agonists of the peroxisome proliferator-activated receptor gamma (PPARg) signaling pathway (AID 743094; active = well fitted activation curve with a large enough effect in the signal ratio in the repeat runs, not every such curve was filed as active; the % refers to the signal ratio)
In short: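 GeneBLAzer PPARg UAS-bla HEK293H cells carrying a stably integrated beta-lactamase reporter were pre-incubated 5 h at 37C, then exposed to compounds in DMSO for 17 h at 37C; LiveBLAzer B/G FRET substrate was added for 1 h at room temperature and fluorescence read.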

[14] = qHTS assay to identify small molecule phospholipidosis (PLD) inducers (AID 1259344; active = well fitted curve in the direction sought with a large enough effect; an effect the other way counts as inactive or inconclusive)
In short: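 Quantitative HTS in HepG2: compound plus LipidTOX Red dye for 24 h, paraformaldehyde fixation with Hoechst 33342, widefield high-content imaging; amiodarone as positive and DMSO as negative control.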

[15] = biological target: Aryl hydrocarbon receptor (Homo sapiens) (UniProt P35869); experiment: qHTS assay to identify small molecule that activate the aryl hydrocarbon receptor (AhR) signaling pathway (AID 743085);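 also: HG2L7.5c1 human HepG2 liver cells with stably integrated DRE-driven firefly reporter; nearly all actives have a fitted effect of over 15% in size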
In short: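 Cell line HG2L7.5c1 (human hepatoma, 20× DRE-luc). Plated, 5 h 37C, compound/DMSO added, 24 h 37C. CellTiter-Fluor 30 min 37C → fluorescence; then ONE-Glo 30 min RT → luminescence.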

Measured: Potency

Chain of Peroxisome proliferator-activated receptor gamma (Homo sapiens) (P37231 whole entry, looked up): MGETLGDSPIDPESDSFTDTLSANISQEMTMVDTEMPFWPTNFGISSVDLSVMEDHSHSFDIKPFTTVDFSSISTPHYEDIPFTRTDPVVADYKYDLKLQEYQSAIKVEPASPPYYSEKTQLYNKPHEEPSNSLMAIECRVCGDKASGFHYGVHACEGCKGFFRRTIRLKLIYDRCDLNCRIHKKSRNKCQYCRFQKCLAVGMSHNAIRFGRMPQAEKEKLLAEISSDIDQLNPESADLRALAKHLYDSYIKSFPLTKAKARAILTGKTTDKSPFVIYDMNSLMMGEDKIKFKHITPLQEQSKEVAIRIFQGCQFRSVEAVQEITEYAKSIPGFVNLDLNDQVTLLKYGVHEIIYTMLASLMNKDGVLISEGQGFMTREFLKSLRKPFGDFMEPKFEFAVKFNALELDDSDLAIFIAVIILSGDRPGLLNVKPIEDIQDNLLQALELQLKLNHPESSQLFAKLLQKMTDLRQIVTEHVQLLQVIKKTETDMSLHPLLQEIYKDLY
Chain of Estrogen receptor (Homo sapiens) (P03372 whole entry, looked up): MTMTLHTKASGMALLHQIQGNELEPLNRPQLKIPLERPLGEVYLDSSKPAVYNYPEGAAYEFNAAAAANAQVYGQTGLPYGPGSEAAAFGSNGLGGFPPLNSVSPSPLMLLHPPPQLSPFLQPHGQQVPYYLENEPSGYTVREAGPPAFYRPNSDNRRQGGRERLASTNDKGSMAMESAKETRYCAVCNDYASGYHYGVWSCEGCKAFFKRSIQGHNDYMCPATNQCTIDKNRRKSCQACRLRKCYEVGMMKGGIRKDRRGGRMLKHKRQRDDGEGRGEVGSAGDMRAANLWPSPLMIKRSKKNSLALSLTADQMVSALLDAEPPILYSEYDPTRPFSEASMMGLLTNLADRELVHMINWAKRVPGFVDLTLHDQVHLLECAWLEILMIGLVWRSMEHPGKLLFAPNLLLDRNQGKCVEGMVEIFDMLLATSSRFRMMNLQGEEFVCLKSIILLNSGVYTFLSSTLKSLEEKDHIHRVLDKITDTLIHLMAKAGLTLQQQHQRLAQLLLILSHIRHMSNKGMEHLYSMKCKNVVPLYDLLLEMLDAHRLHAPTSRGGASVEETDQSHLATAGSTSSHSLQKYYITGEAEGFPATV
Chain of Aromatase (Homo sapiens) (P11511 whole entry, looked up): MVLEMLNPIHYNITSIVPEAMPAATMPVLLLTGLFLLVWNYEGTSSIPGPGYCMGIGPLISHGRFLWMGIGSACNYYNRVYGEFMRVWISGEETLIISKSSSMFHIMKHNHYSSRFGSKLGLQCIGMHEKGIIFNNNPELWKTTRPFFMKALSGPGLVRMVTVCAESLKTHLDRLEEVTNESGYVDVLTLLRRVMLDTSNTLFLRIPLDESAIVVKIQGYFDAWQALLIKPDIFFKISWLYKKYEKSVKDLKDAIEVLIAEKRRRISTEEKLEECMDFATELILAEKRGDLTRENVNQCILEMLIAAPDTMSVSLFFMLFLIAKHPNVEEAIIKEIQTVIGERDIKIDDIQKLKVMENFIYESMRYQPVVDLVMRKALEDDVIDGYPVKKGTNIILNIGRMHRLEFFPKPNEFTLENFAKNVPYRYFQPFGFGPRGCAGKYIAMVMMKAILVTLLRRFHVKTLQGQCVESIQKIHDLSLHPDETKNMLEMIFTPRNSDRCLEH
Chain of Aryl hydrocarbon receptor (Homo sapiens) (P35869 whole entry, looked up): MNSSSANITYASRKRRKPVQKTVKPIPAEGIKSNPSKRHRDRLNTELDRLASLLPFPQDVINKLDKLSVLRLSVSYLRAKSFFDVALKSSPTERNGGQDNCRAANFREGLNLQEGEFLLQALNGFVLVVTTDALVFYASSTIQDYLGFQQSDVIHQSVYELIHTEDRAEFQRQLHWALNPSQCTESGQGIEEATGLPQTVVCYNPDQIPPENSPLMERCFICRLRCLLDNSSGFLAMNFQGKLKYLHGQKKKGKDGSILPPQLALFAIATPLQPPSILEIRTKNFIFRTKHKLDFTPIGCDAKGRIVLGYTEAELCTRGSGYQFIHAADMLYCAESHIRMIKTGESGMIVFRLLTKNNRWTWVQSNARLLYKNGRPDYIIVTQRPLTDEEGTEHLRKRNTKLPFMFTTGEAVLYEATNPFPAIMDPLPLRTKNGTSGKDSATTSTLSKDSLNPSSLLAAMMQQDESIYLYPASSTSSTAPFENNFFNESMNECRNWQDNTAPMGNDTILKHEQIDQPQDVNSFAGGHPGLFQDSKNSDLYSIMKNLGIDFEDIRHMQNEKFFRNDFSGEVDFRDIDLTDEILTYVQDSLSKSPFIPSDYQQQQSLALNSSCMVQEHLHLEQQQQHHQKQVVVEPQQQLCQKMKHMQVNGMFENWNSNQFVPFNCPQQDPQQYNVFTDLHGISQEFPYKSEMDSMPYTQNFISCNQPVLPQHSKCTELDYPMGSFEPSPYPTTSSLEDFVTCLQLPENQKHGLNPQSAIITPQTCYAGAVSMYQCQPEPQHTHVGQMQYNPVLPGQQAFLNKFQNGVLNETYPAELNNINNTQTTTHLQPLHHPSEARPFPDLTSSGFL

CC(=O)O[C@H]1C[C@@H]2CC[C@@H]3[C@H](CC[C@@]4(C)[C@H]3C[C@H](N3CC[N+](C)(C)CC3)[C@@H]4OC(C)=O)[C@@]2(C)C[C@@H]1N1CC[N+](C)(C)CC1
not listed: [15]
inactive: all other assays above

C[C@H](CSC(=O)c1ccccc1)C(=O)N1C[C@@H](Sc2ccccc2)C[C@H]1C(=O)O
inactive: all assays above

O=C(O)c1ccc(OCCn2ccnc2)cc1
inactive: all assays above

CN(C(=O)CO)c1c(I)c(C(=O)NCC(O)CO)c(I)c(C(=O)NCC(O)CO)c1I (stereo not drawn)
inactive: all assays above

COCC1=C(C(=O)OC(C)OC(=O)OC(C)C)N2C(=O)[C@@H](NC(=O)/C(=N\OC)c3csc(N)n3)[C@H]2SC1 (stereo partly drawn)
inactive: all assays above

CC[C@H]1OC(=O)[C@H](C)[C@@H](O[C@H]2C[C@@](C)(OC)[C@@H](O)[C@H](C)O2)[C@H](C)[C@@H](O[C@@H]2O[C@H](C)C[C@H](N(C)C)[C@H]2O)[C@](C)(O)C[C@@H](C)[C@@H]2N[C@@H](COCCOC)O[C@@H]([C@H]2C)[C@]1(C)O
not listed: [15]
inactive: all other assays above
